Assay results from the supplement of paper PMC12350171.
Structures can show the parent of a compound that is named as a salt. Unmarked numbers belong to inactive results.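 Rule for the calls: active = AUC significantly below DMSO controls by Student t-fit with adjusted P under 0.01; inactive = not significantly reduced.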

Test system: Haemophilus parainfluenzae
Test: growth AUC normalised to DMSO control (fraction of control); higher = less growth inhibition, active = hit call of the paper
Conditions: 20 µM
In short: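 Pathogens passaged twice anaerobically were inoculated at a starting OD578 of 0.01 into pre-reduced mGAM plates with drug at 20 μM and 1% DMSO, sealed with breathable membranes. Haemophilus parainfluenzae medium was supplemented with hemin and NAD. OD578 was read hourly for 24 h, with three biological replicates. Growth-curve AUC was computed by the trapezoidal rule up to the exponential-to-stationary transition and normalised to DMSO controls on the same plate.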

Structure (SMILES)	growth AUC normalised to DMSO control
C[C@@H]1[C@H](O)[C@@H](C)/C=C/C=C/C=C/C=C/C=C/C=C/C=C/[C@H](O[C@@H]2O[C@H](C)[C@@H](O)[C@H](N)[C@@H]2O)C[C@@H]2O[C@](O)(C[C@@H](O)C[C@@H](O)[C@H](O)CC[C@@H](O)C[C@@H](O)CC(=O)O[C@H]1C)C[C@H](O)[C@H]2C(=O)O [Amphotericin B]	1.09
COc1cc2nc(N(C)CCCNC(=O)C3CCCO3)nc(N)c2cc1OC (centres undefined) [Alfuzosin hydrochloride]	1.03
C=CCc1ccccc1OCC(O)CNC(C)C (centres undefined) [Alprenolol hydrochloride]	1.06
OC(CCN1CCCCC1)(c1ccccc1)C1CCCCC1 (centres undefined) [Trihexyphenidyl-D,L hydrochloride]	1.01
CCN1CCCC(OC(=O)C(c2ccccc2)c2ccccc2)C1 (centres undefined) [Piperidolate hydrochloride]	1.05
CNCCC(Oc1ccccc1OC)c1ccccc1 (centres undefined) [Nisoxetine hydrochloride]	1.02
c1ccc(CNc2ncnc3nc[nH]c23)cc1 [Aminopurine, 6-benzyl]	1
COc1c(N2CCNC(C)C2)c(F)cc2c(=O)c(C(=O)O)cn(C3CC3)c12 (centres undefined) [Gatifloxacin]	0.0535 (active)
CC(C(=O)O)c1ccc(N2Cc3ccccc3C2=O)cc1 (centres undefined) [Indoprofen]	1.02
CN/C(=N\CCSCc1nc[nH]c1C)NC#N [Cimetidine]	0.993
Cc1nc2ccccn2c(=O)c1CCN1CCC(C(=O)c2ccc(F)cc2)CC1 [Pirenperone]	0.982
OC(CCN1CCCC1)(c1ccccc1)C1CCCCC1 (centres undefined) [Procyclidine hydrochloride]	0.962
CC(=O)N1CCN(c2ccc(OCC3COC(Cn4ccnc4)(c4ccc(Cl)cc4Cl)O3)cc2)CC1 (centres undefined) [Ketoconazole]	1.03
Nc1ccn([C@@H]2CS[C@H](CO)O2)c(=O)n1 [Lamivudine]	0.999
CN(C)CCCN1c2ccccc2CCc2ccc(Cl)cc21 [Clomipramine hydrochloride]	0.922
CN(C)CCOC(=O)COc1ccc(Cl)cc1 [Meclofenoxate hydrochloride]	0.896
COCCc1ccc(OCC(O)CNC(C)C)cc1 (stereo not drawn) [Metoprolol-(+)-tartrate salt]	0.952
N[C@@H]1CONC1=O [D-cycloserine]	1.04
CO[C@H]1/C=C/O[C@@]2(C)Oc3c(C)c(O)c4c(O)c(c(/C=N/N5CCN(C)CC5)c(O)c4c3C2=O)NC(=O)/C(C)=C\C=C\[C@H](C)[C@H](O)[C@@H](C)[C@@H](O)[C@@H](C)[C@H](OC(C)=O)[C@@H]1C [Rifampicin]	0.0335 (active)
NS(=O)(=O)c1cc2c(cc1Cl)N=CNS2(=O)=O [Chlorothiazide]	1.01

Structure (SMILES)	growth AUC normalised to DMSO control
CCCC(=O)Nc1ncnc2c1ncn2[C@@H]1O[C@@H]2COP(=O)(O)O[C@H]2[C@H]1OC(=O)CCC [Bucladesine sodium salt]	1
COc1cccc2c1C(=O)c1c(O)c3c(c(O)c1C2=O)C[C@@](O)(C(=O)CO)C[C@@H]3O[C@H]1C[C@H](N)[C@H](O)[C@H](C)O1 [Doxorubicin hydrochloride]	0.979
O=C1c2ccccc2S(=O)(=O)N1CCCCN1CCN(c2ncccn2)CC1 [Ipsapirone]	0.979
CNC(=C[N+](=O)[O-])NCCSCc1ccc(CN(C)C)o1 [Ranitidine hydrochloride]	0.992
C[C@H]1O[C@H](O[C@H]2[C@H](O)[C@@H](O)[C@@H](O[C@@H]([C@H](O)[C@@H](O)C=O)[C@H](O)CO)O[C@@H]2CO)[C@H](O)[C@@H](O)[C@@H]1N[C@H]1C=C(CO)[C@@H](O)[C@H](O)[C@H]1O [Acarbose]	1.02
Cc1ncc([N+](=O)[O-])n1CC(C)O (centres undefined) [Secnidazole]	0.937
OCc1cc(C(O)CNCCCCCCOCCCCc2ccccc2)ccc1O (centres undefined) [Salmeterol]	0.962
Cc1c(NC(C)C)c(=O)n(-c2ccccc2)n1C [Isopyrin hydrochloride]	0.967
C#C[C@]1(OC(C)=O)CC[C@H]2[C@@H]3CCC4=C[C@@H](OC(C)=O)CC[C@@H]4[C@H]3CC[C@@]21C [Ethynodiol diacetate]	0.974
CC(C)NCC(O)COc1ccc(CCOCC2CC2)cc1 (centres undefined) [Betaxolol hydrochloride]	0.988
c1ccc(CN(CC2=NCCN2)c2ccccc2)cc1 [Antazoline hydrochloride]	1.01
Nc1cc(-c2ccncc2)c[nH]c1=O [Amrinone]	1.09
COc1ccc2cc(CCC(C)=O)ccc2c1 [Nabumetone]	0.997
O=C1NCCN1CCN1CCC(c2cn(-c3ccc(F)cc3)c3ccc(Cl)cc23)CC1 [Sertindole]	1
CCCCC1C(=O)N(c2ccccc2)N(c2ccccc2)C1=O [Phenylbutazone]	1.02
COCCOC(=O)C1=C(C)NC(C)=C(C(=O)OC(C)C)C1c1cccc([N+](=O)[O-])c1 (centres undefined) [Nimodipine]	0.959
Cc1ccc(C(=O)c2ccc(CC(=O)O)n2C)cc1 [Tolmetin sodium salt dihydrate]	1.07
Cc1cccc(C)c1NC(=O)C(C)N (centres undefined) [Tocainide hydrochloride]	0.99
C=CCN1CCCC1CNC(=O)c1cc2nn[nH]c2cc1OC (centres undefined) [Alizapride hydrochloride]	1
